From the supplement of paper PMC13380429

Tested on: Vero E6 infected with SARS-CoV-2
Experiment: inhibition of SARS-CoV-2 cytopathic effect; higher = more antiviral protection, active = above 15
Settings: 48 h

Measured: inhibition of SARS-CoV-2 cytopathic effect

OCc1ccc(O[C@@H]2O[C@H](CO)[C@@H](O)[C@H](O)[C@H]2O)cc1 [gastrodin]
inactive: 1 nM -0.38% | 8.33 nM -2.3% | 100 nM -2.66% | 833.33 nM -2.37% | 10000 nM -4.3%

CC(=O)O[C@@]12CO[C@@H]1C[C@H](O)[C@@]1(C)C(=O)[C@H](O)C3=C(C)[C@@H](O)C[C@@](O)([C@@H](OC(=O)c4ccccc4)[C@H]21)C3(C)C [10-deacetylbaccatin]
inactive: 1 nM -0.5% | 8.33 nM 0.94% | 100 nM -1.67% | 833.33 nM -4.55% | 10000 nM -2.63%

COc1ccc(Cl)c(Nc2ncnc3cc(OCC4CCN(C)CC4)c(OC)cc23)c1
inactive: 1 nM -1.15% | 8.33 nM -0.25% | 100 nM -0.48% | 833.33 nM -6.41% | 10000 nM -13.8%

O=c1nc2ccccc2c2n1CC(CN1CCN(c3ccccc3)CC1)N2 (stereo not given)
inactive: 1 nM 3.05% | 8.33 nM 5.11% | 100 nM 2.83% | 833.33 nM 4.08% | 10000 nM 5.46%

CC(C)(CO)c1cc2cc(NC(=O)C3(c4ccc5c(c4)OC(F)(F)O5)CC3)c(F)cc2n1C[C@@H](O)CO [tezacaftor]
inactive: 1 nM 0.35% | 8.33 nM 0.97% | 100 nM -1.35% | 833.33 nM 1.62% | 10000 nM 0.29%

N[C@@H](CSS(=O)(=O)O)C(=O)O [S-sulfo-L-cysteine]
inactive: 1 nM -0.33% | 8.33 nM 1.82% | 100 nM -0.09% | 833.33 nM 1.93% | 10000 nM 0.23%

C[N+]1([O-])[C@@H]2CC[C@H]1C[C@@H](OC(=O)C(CO)c1ccccc1)C2 (stereo not given in full) [atropine-oxide]
inactive: 1 nM -2.53% | 8.33 nM -2.05% | 100 nM -1.67% | 833.33 nM -2.02% | 10000 nM -1.76%

CC(Cc1ccccc1)(NC(=O)CN)c1ccccc1 (stereo not given) [remacemide]
inactive: 1 nM 0.2% | 8.33 nM 0.62% | 100 nM -0.89% | 833.33 nM 0.88% | 10000 nM 0.24%

OC[C@H]1O[C@@H](c2ccc(Cl)c(Cc3ccc(O[C@H]4CCOC4)cc3)c2)[C@H](O)[C@@H](O)[C@@H]1O [empagliflozin]
inactive: 1 nM 1.11% | 8.33 nM -0.27% | 100 nM 0.91% | 833.33 nM 1.13% | 10000 nM -2.24%

Oc1ccc(Cl)cc1Cc1cc(Cl)ccc1O [dichlorophen]
inactive: 1 nM -4.53% | 8.33 nM 0.22% | 100 nM -2.85% | 833.33 nM -2.86% | 10000 nM 1.46%

NC[C@@H](O)CC(=O)O [aminohydroxybutyric-acid]
inactive: 1 nM -3.49% | 8.33 nM -1.06% | 100 nM -2.52% | 833.33 nM -2.28% | 10000 nM -0.71%

CCCNC(=O)NS(=O)(=O)c1ccc(Cl)cc1 [chlorpropamide]
inactive: 1 nM 0.91% | 8.33 nM 0.48% | 100 nM -1.08% | 833.33 nM -0.4% | 10000 nM -2.67%

O=P(O)(O)C(O)(Cc1cccnc1)P(=O)(O)O [risedronate]
inactive: 1 nM -0.54% | 8.33 nM -1.25% | 100 nM -0.67% | 833.33 nM 3.13% | 10000 nM 1.96%

CCn1cc(C(=O)O)c(=O)c2ccc(C)nc21 [nalidixic-acid]
inactive: 1 nM 0.83% | 8.33 nM 1.11% | 100 nM 0.89% | 833.33 nM 0.77% | 10000 nM -0.57%

CC(C)[C@H]1c2ccc(F)cc2CC[C@@]1(CCN(C)CCCc1nc2ccccc2[nH]1)OC(=O)C1CC1
inactive: 1 nM 1.78% | 8.33 nM 2.76% | 100 nM 7.24% | 833.33 nM -2.65% | 10000 nM -19.3%

CN1C(=O)COc2c(C(=O)NC3CN4CCC3CC4)cc(Cl)cc21 (stereo not given) [azasetron]
inactive: 1 nM 1.97% | 8.33 nM 1.89% | 100 nM 0.9% | 833.33 nM -0.56% | 10000 nM -0.16%

CN1C(=O)c2c(nn(Cc3ccc(-c4cccc(F)n4)cc3)c2Nc2ccccc2)N2C1=N[C@@H]1CCC[C@@H]12
inactive: 1 nM 0.59% | 8.33 nM 1.65% | 100 nM 2.18% | 833.33 nM 3.15% | 10000 nM 0.62%

Cc1nc(NC(=O)N2CCC[C@H]2C(N)=O)sc1-c1ccnc(C(C)(C)C(F)(F)F)c1 [alpelisib]
inactive: 1 nM 2.4% | 8.33 nM 0.48% | 100 nM 0.01% | 833.33 nM -1.87% | 10000 nM 0.02%
